The results in this text go back to PubChem BioAssay (NCATS).

The target of the test is Calcium and integrin-binding protein 1 (Homo sapiens) (UniProt Q99828). Kind of test: Primary qHTS for Identification of Calcium Integrin Binding Protein 1 (CIB1) Competitor (AID 1508620).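 Further: GST tagged CIB1 binding a fluorescein labelled alphaIIb integrin peptide tracer; top concentration of the series differs between compounds.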 Put shortly:
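Fluorescence polarization competition: CIB1-GST (1 uM final) preincubated with compound 15 min at room temperature, then FITC-labeled alphaIIb peptide (100 nM final) added for another 15 min. Polarization read at Ex 480/Em 540.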
For orientation: qHTS replaces the single test concentration by a dilution series.

Results filed as inconclusive are left out. Where a call stands in place of a potency, no number is given. Active and inactive are the calls of the source. The call rests on the fitted dose curve; in most records, active means well fitted inhibition curve with a large enough effect; inconclusive means small, poorly fitted or top-dose-only effect; inactive means flat fitted curve, though single readings scatter.

Chain of Calcium and integrin-binding protein 1 (Homo sapiens) (Q99828 whole entry, looked up): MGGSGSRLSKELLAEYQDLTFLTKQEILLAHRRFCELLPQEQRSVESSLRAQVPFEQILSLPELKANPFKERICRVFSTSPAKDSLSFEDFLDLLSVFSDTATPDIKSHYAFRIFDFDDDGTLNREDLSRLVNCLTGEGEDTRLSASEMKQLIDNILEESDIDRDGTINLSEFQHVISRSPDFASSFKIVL

For the molecule `O=C(Nc1ccc(-c2ccccc2)cc1)Nc1nnc(-c2ccncc2)s1`, the Potency entry was “inactive”.

As to `CNc1nc(-c2cccc3ccccc23)ccc1C#N`, the Potency result is “inactive”.

As for `NC(=O)C1CCN(c2nccc(-c3ccc4c(c3)OCCO4)n2)CC1`, the Potency entry was “inactive”.

For the molecule `Cc1ccc(OCCn2c(CCNC(=O)/C=C/c3ccccc3Cl)nc3ccccc32)cc1`, the Potency entry was “inactive”.

Regarding `N#Cc1nc(Nc2cc(F)cc(F)c2)c2ncn(CCN3CCCC3)c2n1`, the Potency result is “inactive”.

Turning to `O=C(CN1C(=O)N/C(=C\c2cn(-c3cccc(C(=O)O)c3)cn2)C1=O)Nc1ccccc1Cl`, the Potency result is “inactive”.

Regarding `O=C1Nc2ccccc2/C1=C/c1cc(Cl)c(O)c(Cl)c1`, the Potency result is “inactive”.

Regarding `N#Cc1nc(Nc2cc(F)cc(F)c2)c2ncn(CCCN3CCCC3)c2n1`, the Potency entry was “inactive”.

`CCC(Nc1ncnc2ccc(-c3c(C)noc3C)cc12)c1ccccc1` (stereo not given): the Potency result was “inactive”.

On to `Cc1ccc(C(=O)NCC(=O)OC(C(=O)Nc2cc(C(F)(F)F)ccc2Cl)c2ccccc2)cc1` (stereo not given), for which the Potency entry is “inactive”.

As for `FC(F)(F)c1ccc(CSc2nc3ncc(Br)cc3[nH]2)cc1`, the Potency entry was “inactive”.

Turning to `COc1cccc(C2=Nn3c(nnc3-c3cc(OC)cc(OC)c3)SC2)c1`, the Potency entry was “inactive”.

With `O=[N+]([O-])c1ccccc1CSc1nc2ncc(Br)cc2[nH]1`, the Potency result is “inactive”.

For `O=[S+]([O-])(Nc1ccccc1F)c1cccc(NC/C=C/c2ccccc2)c1`, the Potency entry is “inactive”.

Regarding `O=C(Nc1ccc(Cl)c(Cl)c1)Nc1cccc(-c2ccncc2)n1`, the Potency entry is “inactive”.

As for `O=C(c1ccc2c(c1)ncn2-c1cccc(Cl)c1)N1CCCCC1`, the Potency result is “inactive”.

As to `COc1ccc(Nc2nc(-c3ccncc3)nc3ccccc23)cc1F`, the Potency entry is “inactive”.

In the case of `c1ccc(-n2cc(-c3nnc4n3CCCCC4)c3ccccc32)cc1`, the Potency result is “inactive”.

On to `CC(C)c1ccccc1-c1ncc(N(C)C)c(NCc2ccc(-c3cccnc3)cc2)n1`, for which the Potency entry was “inactive”.

Take `COc1cccc(Cn2ncc3c4sc(Br)cc4n(C)c3c2=O)c1`: the Potency entry is “inactive”.

With `O=C1c2ccccc2NC(c2ccccc2O)N1Cc1ccccc1` (stereo not given), the Potency result is “inactive”.

With `Cc1cc2c(s1)c1cnn(Cc3ccc(F)c(F)c3F)c(=O)c1n2C`, the Potency result was “inactive”.

Turning to `Cn1nnnc1Sc1ncnc2scc(-c3ccccc3[N+](=O)[O-])c12`, the Potency entry was “inactive”.

As for `COc1ccc(C(=O)Nc2ccc(-c3nc4ccccc4[nH]3)cc2)cc1Br`, the Potency entry was “inactive”.

As to `O=C(Nc1cccc2c1cnn2-c1ccc(F)cc1)c1ccccn1`, the Potency entry is “inactive”.

As to `CCn1cnc2c(Nc3ccc(Cc4cccnc4)cc3)nc(C#N)nc21`, the Potency entry is “inactive”.

Take `CCNC(=O)c1ccc(-c2ccc3ncnc(NCc4ccc(C)o4)c3c2)o1`: the Potency result was “inactive”.

For `Cc1cc(C)nc(NC(=S)N2CCN(c3ccc(Cl)c(Cl)c3Cl)CC2)c1`, the Potency entry is “inactive”.

With `COc1ccc2nc(-c3ccc(N(C)C)cc3)sc2c1`, the Potency entry is “inactive”.

In the case of `CC(=O)Nc1cccc(OC2=NS(=O)(=O)c3ccccc32)c1`, the Potency entry was “inactive”.
